Test results published in PubChem BioAssay AID1508600 (Functional Genomics Laboratory (NCATS/FGL), 2020).
The campaign covered roughly 53,000 sequences. About 3,700 (7%) were called active. Only a selection was taken, and actives are over-represented in it overall. A number with no mark means an inactive call.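 How the source made its calls: active means gene knockdowns whose robust z-score for IL-1 alpha signal is at least 2 or at most -2, so actives lie on both sides; inactive means the rest.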

Test: Components of the Cytosolic LPS Sensing Pathway: Gene Identification via Genome-wide siRNA Screen;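 further: robust z of the log signal after scaling to non-targeting control siRNA wells of the plate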
Conditions: RAW264.7 macrophages, IL-1a HTRF, actives lie on both sides, screened at 100 nM (by protocol), cells primed 5 h with Pam3CSK4 first
In short: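 Cells (RAW264.7, 1×10^4 per well) were transfected with siRNA at 100 nM and cultured 48h at 37 degrees C. Pam3CSK4 was added for 5 hours; LipidA transfection followed for 24 hour. IL-1a was then measured by HTRF.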

Sequence	z-score
GGAUCAGGAUUUAAUGAAUTT against Zc2hc1a	-1.13
GGGACAUAUCUGAAGCAAGTT against Rps26	0.896
GGCUAGAAAACCUCUAUCUTT against Lrrc18	-2.11 (active)
GGCUGCUGUCAUUAUUUGUTT against Terf2	-0.768
GGUCAACCUCAAAGUCUUUTT against Il17a	0.581
GGUGUCCAGUUCAUCCAGGTT against Vxn	1.15
GGGAAAGACCAUGUUUGUATT against Ttbk2	0.493
GGACAACCAGCUCAUUGUGTT against Cd82	-1.09
GCGGUCACACCAAAAGUCATT against Olfr1466	-1.56
CGUCUUACACGGUUCAAAGTT against Tbc1d10a	0.809
GGAGCUGGUGUUGAGUGAGTT against Slfnl1	-1.81
GGACCCAUCGAAACCUCUATT against Pirb	-0.0759
GGUAUAAGGAUUCUUUGAATT against Alg13	-2.8 (active)
GCCGAUCCAUUUUUGGCUCTT against Mlxip	0.86
GGAAAACUACUGGAACUGGTT against Irgm1	0.415
GGGUUCAUAUGUUUUGGAUTT against C130050O18Rik	1.38
GGGAGUUAUGUUGGUAUCATT against 1700029F12Rik	-1.38
GUCUACAUCAACAUGCCUGTT against Hcst	0.729
GAAAAGAGUUUCCACGAGATT against Il19	0.0645
CCCAACUGACAUCUUCCUATT against Gzmb	2.86 (active)
GCCGAGCUCAAUGUGGGUATT against Bsn	1.11
GGAUCAAUCCACAGACGACTT against Dbr1	1.56
GGACAAUGUUGAAUCCUGUTT against Rrp15	-0.155

Sequence	z-score
GGUCGUUUCUAUGAUUGGCTT against Olfr589	0.568
GGAAACGAGUUGGAGACAATT against Gtpbp1	-1.03
GGACCCAUGAGGUUAACUUTT against Tbc1d22a	0.922
GGGUUUUCUUGUGUGAAAATT against Pomp	-2.93 (active)
GGCAUUUACCAAGUUCCUGTT against Olfr522	-1.26
GGUAACCAAAACAAUUCUGTT against Cog8	-0.00241
GGUCAAGGAGUUCAUUCUGTT against Matn2	-1.33
GGAACAAGUACAUACUUAUTT against Frs2	2.09 (active)
CCGCAUUUCAGACAUAGGCTT against Olfr248	-0.729
GGAGCUAACUGUCAAUGGATT against Usp17la	2.8 (active)
GGGUUAGCCAGAGCUCUAATT against N4bp2l1	3.03 (active)
GGACAUCGGCUACAACACCTT against Fzd10	-2.08 (active)
GGUGAUAAAGUCAUUCCACTT against Adh1	0.759
CCUCUAUGUGAGAUUUGAGTT against Mamdc2	-0.917
GGUCUGUGAGGAACAAAAGTT against Ccnd2	-2.26 (active)
GCCCGAAAAAGAGAACUGATT against Wbp11	0.056
GGAACAAUGGGUUCAUUUUTT against Ifi203	0.136
CCUAUCUCUUAGCAAAGAUTT against 2010003K11Rik	2.87 (active)
CGGACAAGAUAGUAUUCUUTT against Atp2b1	-1.06
GGAACUAGUCUGGUGAACUTT against Apoa2	-1.35
GGUCUUCUAAGAAAUUUUGTT against Fmnl2	0.407
GGAUUUUUAGUGUUUGACATT against Rab39	-1.52
GCAUGUGACCUCGUCUUGCTT against Apbb2	-1.04

Sequence	z-score
CGCGUAUCUGACCAGGUCATT against Ermard	0.889
GUUACAGCUGCCUUUGUUUTT against Olfr893	-2.49 (active)
GGAAAAUGACACAGGUAUCTT against Entpd2	-0.103
GGAAGAUGUGAAAUUGCUUTT against Dars2	2.23 (active)
AUGGUAUACUAUUAUGCUGTT against Mup20	1.62
GGUAAAUAGCUGUCUUGGCTT against Cerk	-0.622
GGAGAACACUUUAAUGCUGTT against Ovch2	0.00992
CCAAGGGAAGAUUCAAAUUTT against Abcc8	2.29 (active)
GGACAUUUUUAUUAGUGGATT against Gtpbp8	1.04
GGACACCUACCAAAAGUUATT against Cd9	0.432
GGUAGUUAAUCAGUGUAAATT against Rps6kb1	1.1
GGUUAGGCACAAAUAAGUUTT against B230206H07Rik	1.08
GGGCAUCAGCUAUUAAAGATT against Tpmt	0.488
GGAUGUAACUAGUAACUUUTT against Kcnn3	0.108
GGCUGGCUAUAAGAAAAAATT against Mrpl35	-0.646
GGAUAGCACAGCCCUACAUTT against Kcns1	-0.197
GGAGGAUACAGUGGAGGGATT against Fbxl19	2.81 (active)
UCCUUGCUGUCCUAACCAUTT against Gpr119	1.64
GGUCAUGAUCAAGACACAUTT against Tmem63c	0.371
CCCUGUCUUUCCUAGGCCATT against Mcat	-3.3 (active)
CCAGAUAGGUAAAAAACAATT against Acta2	-0.562
GGUCAUUCAAGAGAUACUATT against Dennd10	-0.65
GCCUGACGAAGGUUUCUAUTT against Neo1	-0.114
